# High-throughput results as filed in PubChem.
# Compounds with a hit are over-represented: about 8.8% of the library has one in this group of screens.
# HPGD inh – inhibitors of human 15-hydroxyprostaglandin dehydrogenase (HPGD) | P15428 | purified HPGD, NADH fluorescence kinetic, PGE2 substrate | Potency, µM, usual class: inhibitors | 150,000 compounds, 4.3% hits | AID 894
# Target sequence (P15428 whole entry, looked up): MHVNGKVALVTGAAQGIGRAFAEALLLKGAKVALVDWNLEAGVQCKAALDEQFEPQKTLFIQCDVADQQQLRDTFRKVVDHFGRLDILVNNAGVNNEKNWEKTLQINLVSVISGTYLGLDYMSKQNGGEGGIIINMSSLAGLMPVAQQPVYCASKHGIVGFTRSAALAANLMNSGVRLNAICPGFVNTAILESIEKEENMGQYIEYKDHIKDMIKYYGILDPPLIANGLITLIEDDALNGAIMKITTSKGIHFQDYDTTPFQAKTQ
#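 20 nM HPGD preincubated 15 min at room temperature with compound in 50 mM Tris-HCl pH 8, 0.01% Tween 20. Started with 1 mM NAD+ and 30 uM prostaglandin E2; NADH fluorescence (360/450 nm) read 5 times over 30-s intervals, last minus first.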
# ALDH1A1 block – ALDH1A1 (human) enzyme inhibition; Potency, µM (top dose mostly 75.3 µM), actives largely listed as inhibitors; P00352; 220,000 compounds, 7.3% hits; Purified ALDH1A1, NADH fluorescence, propionaldehyde substrate
# Target sequence (P00352 whole entry, looked up): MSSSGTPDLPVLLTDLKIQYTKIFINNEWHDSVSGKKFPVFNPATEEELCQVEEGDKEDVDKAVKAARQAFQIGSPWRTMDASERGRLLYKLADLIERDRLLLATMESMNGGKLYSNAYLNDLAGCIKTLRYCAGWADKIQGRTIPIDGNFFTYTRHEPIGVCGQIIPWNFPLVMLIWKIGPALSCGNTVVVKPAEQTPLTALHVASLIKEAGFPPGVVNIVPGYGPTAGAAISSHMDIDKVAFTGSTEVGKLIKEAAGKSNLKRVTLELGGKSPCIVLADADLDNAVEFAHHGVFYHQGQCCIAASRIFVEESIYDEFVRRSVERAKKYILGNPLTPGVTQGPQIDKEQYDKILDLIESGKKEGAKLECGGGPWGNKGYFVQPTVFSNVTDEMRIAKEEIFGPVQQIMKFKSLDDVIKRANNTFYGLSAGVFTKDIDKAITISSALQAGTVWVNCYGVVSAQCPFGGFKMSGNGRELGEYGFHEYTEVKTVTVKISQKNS
# HTT cytoprotect – Huntington cell model cytoprotection by ATP luminescence. PC12 HTT-Q103 induced, cytoprotection, ATP luminescence, 40 h. Potency, µM (highest dose often 56.4 µM), usual class: activators. 230,000 compounds, 0.14% hits. AID 1471; active = well fitted curve in the direction sought with a large enough effect; inconclusive = small, poorly fitted or top-dose-only effect, or another doubt; inactive = no such curve, though single readings can be large; an effect the other way counts as inactive or inconclusive; note: nearly all actives have a fitted effect of over 45% in size
#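 Cells were plated at 1500 per well in phenol red-free DMEM with 5% equine and 5% calf serum. Tebufenozide (100 nM final) and compounds were added, then ATPlite reagent, and luminescence was read.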
# HTT aggregate – mutant huntingtin aggregation inhibition. Potency, µM (doses to about 46.1 µM), actives largely listed as inhibitors. 220,000 compounds, 1.1% hits. PC12 HttQ103-GFP aggregates, Acumen cytometry, 40 h; active = well fitted curve in the direction sought with a large enough effect; inconclusive = small, poorly fitted or top-dose-only effect, or another doubt; inactive = no such curve, though single readings can be large; an effect the other way counts as inactive or inconclusive; note: nearly all actives have a fitted effect of over 60% in size
#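 Ecdysone-promoter PC12 model expressing HTT exon 1 Q103 fused to GFP, induced by tebufenozide at 100 nM final. Compounds titrated; aggregates sized 1–25 µm scored on a 488 nm laser cytometer.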
# LMNA splice mod – changes lamin A minigene splicing in HeLa cells; HeLa LMNA splicing GFP/RFP minigene ratio, 48 h; Potency, µM (series often up to 46.1 µM), actives largely listed as inhibitors; 200,000 compounds, 0.01% hits; AID 1487; active = well fitted inhibition curve with a large enough effect in the signal ratio, with a control signal flat, not every such curve was filed as active; inconclusive = small, poorly fitted or top-dose-only effect, or effect the other way, or a change in a side signal; the % refers to the signal ratio
#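 S3 HeLa stable clones carrying a lamin A-EGFP splicing minigene plus DsRed2 were seeded at 600 cells/well in Opti-MEM with 2% FBS, pin-dosed and incubated 48 h at 37°C. Acumen cytometry (488 nm) gave the GFP/RFP total-intensity ratio.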
# HPGD inh cf – human HPGD enzyme inhibition, confirmation; AID 2429; Potency, µM (doses to about 57.1 µM), usual class: inhibitors; recombinant HPGD, NADH fluorescence, PGE2 substrate; shares compounds with HPGD inh; 90 compounds, 90% hits; calls by dose curve
# Hits are given with their value; 0 = inactive; ? = inconclusive; - = no result shown; [ ] = another dose, or the depositor's remark. Unless noted, calls come from the whole dose curve; as a rule, active = well fitted inhibition curve with a large enough effect (not every such curve was filed as active); inconclusive = small, poorly fitted or top-dose-only effect, or another doubt; inactive = no such curve, though single readings can be large or run the other way.
SMILES,HPGD inh,ALDH1A1 block,HTT cytoprotect,HTT aggregate,LMNA splice mod,HPGD inh cf
COC(=O)CSc1nc2nc(C)c(Br)cc2[nH]1,0,0,0,0,0,?
CCNc1ncc2nc(-c3ccc(F)cc3)c(=O)n(Cc3ccc(F)cc3)c2n1,-,?,0,-,0,-
Cc1nn(CC(=O)N2c3ccccc3NC(=O)C2(C)C)c(C)c1[N+](=O)[O-],-,0,0,0,0,-
O=C1N=c2ccccc2=C1c1sc(=S)n(CC2CCCO2)c1O (configuration not stated),0,0,0[10 µM],0,0,-
COc1ccccc1/C=C/C=N/n1c(-c2ccc(C)cc2)n[nH]c1=S,1.4µM,32µM,0[10 µM],0,?,1.6µM
O=C(Cn1ncc(Cl)c(Cl)c1=O)N1CCN(Cc2ccccc2)CC1,-,28.2µM,0[10 µM],?,?,-
S=c1[nH]nc(CCc2ccccc2)n1-c1ccc(Cl)cc1,-,?,0[10 µM],0,0,-
CN(C)c1ccc(/C=C2/C(=O)Nc3ccccc32)cc1,0,?,0,-,-,-
Cc1ccc(CNC(=O)c2ccc(Cl)cc2[N+](=O)[O-])cc1,0.2µM,0,0,0,0,2µM
CCOc1ccc(C(=O)Nc2ccccc2-c2ccccc2)cc1Cl,0,?,0,0,0[0.0737 µM],-
NNC(=O)Cc1cn(-c2ncc(C(F)(F)F)cc2Cl)c2ccccc12,0,0,0,0,0,-
O=C(CCc1ccc(Oc2cc([N+](=O)[O-])cc([N+](=O)[O-])c2)cc1)N1CCCCC1,0.045µM,4.5µM,0[10 µM],?,?,0.22µM
O=S(=O)(Nc1cc(Sc2cccc3cccnc23)c(O)c2ccccc12)c1ccccc1,1.1µM,?,-,?,?,0.63µM
Cc1ccc(-c2n[nH]c(=S)n2/N=C/C=C\c2ccccc2[N+](=O)[O-])cc1,0.89µM,0,0,0,0,0.5µM
COc1cc([N+](=O)[O-])ccc1NC(=S)NCc1ccccn1,0,18µM,0[10 µM],0,0,-
CSC(N)=NCCCC(N)C(=O)O (configuration not stated),0,0,-,-,0,-
COc1ccc(-c2cn(-c3ccc(Br)cc3)c3[n+]2CCS3)cc1,0,0,0[10 µM],0,?,-
O=C(c1ccc2c(c1)OCCO2)N1CCCCC1,0.13µM,0,0[1.9 µM],0,0,0.22µM
COc1ccc(N(CC(=O)Nc2ccccc2C(=O)NCc2ccco2)S(C)(=O)=O)cc1,0,11µM,0,0,0,-
COc1ccc(OC)c(C(=O)c2ccc(C(=O)N3CCCCC3)cc2)c1,0.25µM,?,0,0,0,0.2µM
N#CC1=C(N)NC(SCc2ccc(F)cc2)=C(C#N)C12CCCCC2,0,?,0,12.6µM,0,-
Cc1ccc(-n2ncc(C(=O)NCCN3CCOCC3)c2C2CCN(C(=O)OC(C)(C)C)CC2)c(C)c1,-,-,-,-,0,-
CCC1CCCCN1C(=O)c1nn2cccnc2c1Cl (configuration not stated),0,0,0[1.9 µM],0,0,0
O=C(C1CCC(Cn2c(=S)[nH]c3ccccc3c2=O)CC1)N1CCOCC1 (configuration not stated),1.6µM,0,0,0,?,2.5µM
Cc1ccc(F)cc1NC(=O)c1cnccn1,-,0,0,0,-,-
SMILES,HPGD inh,ALDH1A1 block,HTT cytoprotect,HTT aggregate,LMNA splice mod,HPGD inh cf
Cc1ccc(C(=O)Nc2nnc(SCc3cc(=O)n4ccc(C)cc4n3)s2)cc1,-,-,-,-,0,-
O=C(OCC(=O)N1CCc2ccccc2C1)c1cc(=O)[nH]c2ccccc12,-,-,0[10 µM],0[9.22 µM],-,-
CC(C)Cc1nnc(NC(=O)Cc2ccccc2[N+](=O)[O-])s1,32µM,?,0[10 µM],0,0,-
CC1CCCC(C)N1C(=O)c1cc2ncc(CCCl)cn2n1 (configuration not stated),1µM,?,-,0,?,0.79µM
CCCN1Cc2cccc(C(=O)NC(CC(=O)OCC)c3ccc(OC(C)C)cc3)c2C1=O (configuration not stated),-,?,0,0,-,-
COc1ccc(Cl)cc1NC(=S)NCCO,-,0,0[10 µM],0[9.22 µM],0,-
O=C(CSc1nc2[nH]ncc2c(=O)n1-c1ccccc1)NCCc1ccccc1,-,?,0,?,0[9.22 µM],-
CCc1ccccc1NC(=O)Cn1c(=O)n(-c2ccc(C)cc2)c(=O)c2c1c1cc(C)ccc1n2C,-,-,-,-,0,-
COc1cc(/C=C2/C(=O)NN(c3ccc(Cl)cc3)C2=O)ccc1OC(=O)c1ccco1,7.9µM,?,-,0,0,-
COc1ccc(-n2c(Cc3cccn3C)nnc2SCC(=O)Nc2ccccc2C)cc1,0,?,0,0,0,-
Cc1ccccc1CSc1nc2ccccc2c(=O)[nH]1,1.6µM,0,0[10 µM],0,0,1µM
CC1=NOC(=O)/C1=C\c1ccc(-c2cc(Cl)ccc2Cl)o1,1.4µM,3.5µM,0[10 µM],0,0,0.45µM
CC(C)=C1C2CCC1C1C(=O)N(c3ccc4c(c3)OCO4)C(=O)C21 (configuration not stated),0,0,0[10 µM],0,0,-
CCN(C(=O)CSc1nc2ccccc2n1CC(=O)N1CCCC(C)C1)c1ccccc1 (configuration not stated),-,-,-,-,0,-
O=C(c1ccc2c(c1)OCO2)N1CCc2ccccc2C1,0.45µM,?,0[0.074 µM],0[9.22 µM],0,0.71µM
CS(=O)(=O)N(CC(=O)Nc1ccccc1C(=O)N1CCCC1)c1ccc2c(c1)OCO2,-,0,0,0,0,-
Cc1ccc(CNC(=O)Cn2c(=O)cc(C(F)(F)F)c3c(C)nn(C)c32)cc1,-,-,-,-,0,-
CCNC(=O)c1ccc(CSc2ccc(Cl)cc2)cc1,0,0,-,0,?,?
c1ccc2c(c1)OCC(c1nnc3sc(-c4ccc5c(c4)OCO5)nn13)O2 (configuration not stated),?,?,0,0,?,-
CC(=O)N1CCCc2cc(S(=O)(=O)NCc3ccc(C)cc3)ccc21,0,?,0[10 µM],?,?,-
COc1ccc(N2CCN(C(=O)/C=C/c3ccco3)CC2)cc1,-,22.4µM,0,?,?,-
CCOc1ccc(N(CC(=O)Nc2cccc(Cl)c2)S(=O)(=O)c2c(C)noc2C)cc1,0,0,0,22µM,0,-
CC(=O)Nc1cccc(-c2nnc(SCC(=O)N3CCCCC3)n2C)c1,0,0,0[1.9 µM],0,0,-
CC(=O)Nc1ccc(NC(=O)c2ncoc2-c2ccco2)cc1,-,-,-,-,0,-
COc1ccc(-c2cn3nc(N4CCC(C(=O)Nc5cc(Cl)ccc5OC)CC4)sc3n2)cc1,-,-,-,-,0,-
SMILES,HPGD inh,ALDH1A1 block,HTT cytoprotect,HTT aggregate,LMNA splice mod,HPGD inh cf
COc1ccc(C(=O)c2ccccc2O)c(O)c1,0.5µM,0,0,0,?,1µM
Cn1cccc1/C=C1\CCC/C(=C\c2cccn2C)C1=O,0,7.9µM,0,0,?,-
O=C(CCc1ccc(Oc2cc([N+](=O)[O-])cc([N+](=O)[O-])c2)cc1)Nc1cccc(Cl)c1,0,?,0[10 µM],0,?,0
CC1=NOC(=O)/C1=C/c1ccc(-c2ccc(Cl)cc2)o1,1.1µM,4µM,0,?,?,1.1µM
Brc1ccc(CNCCCSc2nnnn2-c2ccccc2)cc1,-,-,-,-,0,-
O=c1[nH]c(SCc2ccccc2F)nc2ccccc12,-,?,0[10 µM],0[9.22 µM],0,-
O=C(c1ccc2c(c1)OCO2)N1CCCCC1,0.1µM,0,0,-,-,0.063µM
CC(=O)N[C@H](Cc1c[nH]c2ccccc12)C(N)=O,0,0,-,-,-,-
O=C(CCCOc1ccccc1)N1CCCCC1,4µM,0,0,0,0,-
